# Measurements as given in PubChem BioAssay (NCATS).
# Results filed as inconclusive are left out. Activity calls are given as the source filed them. Unless noted, calls follow the shape of the dose curve; as a rule, active = well fitted cell-killing curve with a large enough effect; inconclusive = small, poorly fitted or top-dose-only effect, or effect the other way; inactive = no such curve, though single readings can be large or run the other way.
# Tests used:
# [1] = Quantitative High-Throughput drug screen in 47 multiple myeloma cell lines against the NCATS MIPE library collection: PE2_PLB cell viability assay (AID 1919869); also: nearly all actives have a fitted effect of over 35% in size; also: potency is read from the fitted curve at half-maximal effect
# In short: (§1)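 qHTS format: cells plated (500/well), pin-dosed with MIPE 4.0 compounds, kept 48 h at 37 °C. Readout was CellTiter-Glo luminescence, median RLU.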
# [2] = Quantitative High-Throughput drug screen in 47 multiple myeloma cell lines against the NCATS MIPE library collection: PCM6_Riken cell viability assay (AID 1919870); also: nearly all actives have a fitted effect of over 30% in size; also: potency is read from the fitted curve at half-maximal effect
# In short: as §1
# [3] = Quantitative High-Throughput drug screen in 47 multiple myeloma cell lines against the NCATS MIPE library collection: RPMI8226_ATCC cell viability assay (AID 1919871); also: nearly all actives have a fitted effect of over 30% in size; also: potency is read from the fitted curve at half-maximal effect
# In short: as §1
# [4] = Quantitative High-Throughput drug screen in 47 multiple myeloma cell lines against the NCATS MIPE library collection: OPM2_DSMZ cell viability assay (AID 1919872); also: nearly all actives have a fitted effect of over 30% in size; also: potency is read from the fitted curve at half-maximal effect
# In short: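 Approved and investigational drugs from MIPE 4.0 were added by pin tool to 500 cells per well. After 48 hours at 37C, ATP-based CellTiter-Glo luminescence indicated remaining viability.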
# [5] = Quantitative High-Throughput drug screen in 47 multiple myeloma cell lines against the NCATS MIPE library collection: KMS11_JCRBsus cell viability assay (AID 1919873); also: nearly all actives have a fitted effect of over 50% in size; also: potency is read from the fitted curve at half-maximal effect
# In short: as §1
# [6] = Quantitative High-Throughput drug screen in 47 multiple myeloma cell lines against the NCATS MIPE library collection: KMS28BM_JCRB cell viability assay (AID 1919874); also: nearly all actives have a fitted effect of over 35% in size; also: potency is read from the fitted curve at half-maximal effect
# In short: as §1
# [7] = qHTS for identification of novel therapeutic agents for treatment of microphthalmiaassociated transcription factor (MiT) renal cell carcinoma (RCC) (AID 1963991; calls by dose curve; also: potency is read from the fitted curve at half-maximal effect); details: CellTiter-Glo, 48 h; for z-score: stronger effect = lower value
# In short: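 Three TFE3-fusion RCC cell lines (UOK109, UOK124, UOK145), 500 cells/well, were exposed to the 1912-compound MIPE 4.0 library for 48 hours at 37 C. Viability was read by CellTiter-Glo luminescence, normalised to DMSO (100%) and empty wells (0%), with 11-concentration curve fits.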
# [8] = qHTS drug screen for cell cycle checkpoint inhibitors in PARPi-resistant BRCA-mutant ovarian cancer cell lines. (AID 1963452; calls by dose curve); details: PEO1/OlaR viability, CellTiter-Glo luminescence, 96 h, stronger effect = lower value
# In short: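 PEO1, PEO4 and PEO1/OlaR ovarian cancer cells, 600 per well, exposed 96 h at 37C to a dilution series. Viability read by CellTiter-Glo luminescence, normalized to DMSO and empty wells; activity summarized as Z-AUC.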
# [9] = TFE3-RCC UOK109 viability, measured here: UOK109 Z-AUC
# [10] = TFE3-RCC viability, measured here: UOK124 Z-AUC
# [11] = TFE3-RCC viability, measured here: UOK145 Z-AUC
# [12] = measured here: PEO1 parental Z-AUC
smiles,measurement,setting,value
CO[C@H]1C=CC=C(C)C(=O)NC2=CC(=O)C(NCCN(C)C)=C(C[C@@H](C)C[C@H](OC)[C@@H](O)[C@@H](C)C=C(C)[C@@H]1OC(N)=O)C2=O,Potency,[1],0.0935 µM (active)
same,Potency,[2],0.105 µM (active)
same,Potency,[3],0.0469 µM (active)
same,Potency,[4],0.0743 µM (active)
same,Potency,[5],0.0093 µM (active)
same,Potency,[6],0.166 µM (active)
same,Potency,"[7]; TFE3-RCC UOK109 viability, active = Z-AUC below -0.8 in all three lines",2.64 µM (active)
same,z-score,[7]; [9],-1.45
same,z-score,[7]; [10],-3.65
same,z-score,[7]; [11],-1.68
COc1ccc2cccc(CCNC(C)=O)c2c1,Potency,[1],inactive
same,Potency,[2],inactive
same,Potency,[3],inactive
same,Potency,[4],inactive
same,Potency,[5],inactive
same,Potency,[6],inactive
same,Z-AUC,[8],-0.374 (inactive)
same,Z-AUC,[8]; [12],-0.478
same,Z-AUC,[8]; measured here: PEO4 Z-AUC,-0.326
same,z-score,[7]; [9],0.892
same,z-score,[7]; [10],0.661
same,z-score,[7]; [11],0.732
CCN(CC)CCOc1ccc(C(=C(Cl)c2ccccc2)c2ccccc2)cc1,Potency,[4],inactive
same,Potency,[6],10.5 µM (active)
CC(C)n1cnc2c(NCCCCCCNC(=O)OC(C)(C)C)nc(NCCO)nc21,Potency,[2],16.6 µM (active)
same,Potency,[3],14.8 µM (active)
same,Z-AUC,[8],0.728 (inactive)
same,Z-AUC,[8]; [12],0.841
same,Z-AUC,[8]; measured here: PEO4 Z-AUC,1.56
C=C1C(=O)OC(CCCCCCCC)C1C(=O)O (stereo not drawn),Potency,[2],23.5 µM (active)
same,Potency,[4],inactive
same,Potency,[6],inactive
same,Z-AUC,[8],0.778 (inactive)
same,Z-AUC,[8]; [12],0.453
same,Z-AUC,[8]; measured here: PEO4 Z-AUC,0.342
same,z-score,[7]; [9],0.725
same,z-score,[7]; [10],0.792
same,z-score,[7]; [11],0.524
CC/C(=C(\c1ccccc1)c1ccc(OCCN(C)C)cc1)c1ccccc1,Z-AUC,[8],-0.344 (inactive)
same,Z-AUC,[8]; [12],-0.716
same,Z-AUC,[8]; measured here: PEO4 Z-AUC,-0.672
CN(C)C1CCN(C(=O)c2ccc(NC(=O)Nc3nc(N4CCOCC4)nc(N4CCOCC4)n3)cc2)CC1,Potency,[3],0.0093 µM (active)
same,Potency,[4],0.0209 µM (active)
CC=CC[C@@H](C)C(=O)[C@H]1C(=O)N[C@@H](C(C)C)C(=O)N(C)CC(=O)N(C)[C@@H](CC(C)C)C(=O)N[C@@H](C(C)C)C(=O)N(C)[C@@H](CC(C)C)C(=O)N[C@@H](C)C(=O)N[C@H](C)C(=O)N(C)[C@@H](CC(C)C)C(=O)N(C)[C@@H](CC(C)C)C(=O)N(C)[C@@H](C(C)C)C(=O)N1C,Potency,[3],13.2 µM (active)
same,Potency,[5],14.8 µM (active)
Clc1ccc(Cn2c(CN3CCCC3)nc3ccccc32)cc1,Z-AUC,[8],1.16 (inactive)
same,Z-AUC,[8]; [12],0.912
same,Z-AUC,[8]; measured here: PEO4 Z-AUC,1.11
O=C(O)c1ccc(-c2c[nH]c3ncc(-c4ccccc4)cc23)cc1C1CCCC1,Potency,[3],inactive
same,Potency,[4],inactive
same,Potency,[5],inactive
same,Potency,[6],inactive
same,Z-AUC,[8],0.296 (inactive)
same,Z-AUC,[8]; [12],-0.104
same,Z-AUC,[8]; measured here: PEO4 Z-AUC,0.0769
same,z-score,[7]; [9],1.28
same,z-score,[7]; [10],0.56
same,z-score,[7]; [11],0.0409
